# Sampled rows, rich in hits. Any-hit rate of the full collection: about 1.4%.
# NS1 inh – influenza NS1 inhibition | hit rate 0.4% among 270,000 | Potency, µM (titrated, usually from 46.1 µM) | AID 2326; calls by dose curve; further: actives are rising curves; nearly all actives have a fitted effect of over 50% in size
#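 OD600 was taken as the measure of yeast growth restored by compound in an NS1-expressing S. cerevisiae strain. Cells had been washed out of glucose medium and diluted 1:100 into galactose -URA medium, pH 6.0.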
# AmpC inh detg – inhibitors of E. coli AmpC beta-lactamase with detergent | P00811 | AmpC hydrolysis of nitrocefin, absorbance 480 nm, 0.01% Triton | Potency, µM (highest dose often 114 µM), most hits filed as inhibitors | hit rate 0.041% among 370,000; further: nearly all actives have a fitted effect of over 25% in size
# Target sequence (P00811 whole entry, looked up): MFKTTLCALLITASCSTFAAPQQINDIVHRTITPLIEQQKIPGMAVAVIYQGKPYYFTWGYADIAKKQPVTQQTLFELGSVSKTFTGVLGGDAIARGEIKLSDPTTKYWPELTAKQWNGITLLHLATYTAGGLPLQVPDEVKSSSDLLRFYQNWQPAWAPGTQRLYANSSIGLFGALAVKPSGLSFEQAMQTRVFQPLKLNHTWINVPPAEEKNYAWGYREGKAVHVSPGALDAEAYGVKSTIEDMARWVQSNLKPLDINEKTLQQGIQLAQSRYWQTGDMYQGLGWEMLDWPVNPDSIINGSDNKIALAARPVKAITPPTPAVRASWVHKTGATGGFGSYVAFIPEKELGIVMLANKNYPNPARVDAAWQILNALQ
#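 20 mM phosphate pH 7.0 + 0.01% (detergent screen) or 0.0001% Triton X-100; 5.3 nM AmpC reagent; cpd preinc 15 min RT; nitrocefin (800 uM stock) to start; A480 q20 s × 4 min; Activity was normalised to no-enzyme and no-compound control wells.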
# SARS PLpro yeast-1 – blocks SARS-CoV papain-like protease in a yeast assay; S. cerevisiae expressing SARS-CoV PLpro, growth rescue; Potency, µM (titrated, usually from 32.9 µM), hits mostly activators; hit rate 0.19% among 330,000; AID 485353; calls by dose curve; further: nearly all actives have a fitted effect of over 55% in size
# Giardia FBPA inh – Giardia lamblia aldolase inhibition | A8B2U2 | hit rate 0.71% among 290,000 | Potency, µM (titrated, usually from 59.6 µM), actives largely listed as inhibitors | purified Giardia FBPA; further: nearly all actives have a fitted effect of over 55% in size
#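 40 nM FBPA preincubated 10 min at RT with compound (up to 57.5 uM final), then substrate plus GAPDH/TPI/NAD/arsenate coupling and diaphorase/resazurin added. Fluorescence read after 20 min at RT, 525/598 nm.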
# AmpC no deterg – inhibitors of E. coli AmpC beta-lactamase without detergent. AmpC nitrocefin hydrolysis, absorbance 480 nm, 0.0001% Triton. hit rate 0.52% among 330,000. Potency, µM (series often up to 57.1 µM), most hits filed as inhibitors. AID 485341. P00811; further: nearly all actives have a fitted effect of over 20% in size
#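 20 mM phosphate pH 7.0 + 0.01% (detergent screen) or 0.0001% Triton X-100; 5.3 nM AmpC reagent; cpd preinc 15 min RT; nitrocefin (800 uM stock) to start; A480 q20 s × 4 min; Activity was normalised to no-enzyme and no-compound control wells.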
# SARS PLpro yeast-2 – Inhibits SARS-CoV PLP in yeast, hit validation; shares compounds with SARS PLpro yeast-1; yeast expressing SARS-CoV PLpro, growth phenotype rescue; calls only; hit rate 19% among 1,000; call rule not given here
# A number is an active result; i = inactive; ? = inconclusive; nt = not tested or not shown; + = active, no number; [ ] = remark or other dose. Unless noted, the call rests on the fitted dose curve; in most records, active means well fitted curve in the direction sought with a large enough effect; inconclusive means small, poorly fitted or top-dose-only effect, or another doubt; inactive means no such curve, though single readings can be large; an effect the other way counts as inactive or inconclusive.
SMILES,NS1 inh,AmpC inh detg,SARS PLpro yeast-1,Giardia FBPA inh,AmpC no deterg,SARS PLpro yeast-2
COc1ccc(CCn2c(C)cc(C(=O)CCl)c2C)cc1OC,nt,i,10µM,i,i[11.4 µM],+
Cc1ccc2[nH]cc(C(=O)CCl)c2c1,i,i,nt,i,i,i
CC(=O)Nc1ccc(S(=O)(=O)N(C)CC(=O)OCC(=O)NC(C)C23CC4CC(CC(C4)C2)C3)cc1 (stereo not given),i,?,?,i,i,i
CC(NC(=O)c1ccc(N(C)C)cc1)C1CC2CCC1C2 (stereo not given),i,i,22.4µM,i,i,i
CN1C(=O)SC(Nc2ccccc2)C1=O (stereo not given),i,i,12.6µM,i,i,i
C/C(=N\NC(=O)C(C)n1nc(C)c([N+](=O)[O-])c1C)c1ccccc1O (stereo not given),i,i,?,?,i,i
COc1ccc(/C(N)=N/OC(=O)c2cccc([N+](=O)[O-])c2C)cc1OC,i,?,?,i,i,i
O=C(NCc1ccccc1)c1ccc(/C=N/O)nc1,i,i,i,i,i,nt
Cc1cccc(C2=N/C(=C\c3cccnc3)C(=O)O2)c1,i,i,i,i,i,nt
COC(=O)c1c(N)c(C#N)c2n1CCCCC2,i,i,i,i,i,nt
Cc1c(Cl)cccc1-n1c(-c2cccnc2)n[nH]c1=S,i,i,i,i,i,nt
CC(=O)c1cccc(CN2CCC(C(=O)Nc3ccc(Oc4cccnc4)cc3)CC2)c1,i,i,?,nt,i,i
O=c1c2ccccc2nc(COc2ccccc2)n1/N=C/c1cc([N+](=O)[O-])ccc1O,i,i,5.62µM,?,i,?
CC1CCN(CCCCOc2ccc(C(C)(C)C)cc2)CC1,i,?,i,?,i,nt
CCOC(=O)COn1c(=O)c(-c2ccc(C)cc2)[n+]([O-])c2ccccc21,i,i,i,i,i,nt
C=CCc1ccc(OCCn2cncn2)c(OC)c1,i,i,?,i,i,i
Cc1cc(Cl)ccc1OCC(=O)NNC(=O)C1CCN(c2ncnc3sc(C)c(C)c23)CC1,nt,i,i,nt,i,nt
Cc1ccc(NC(=O)c2nc[nH]c2C(=O)NCCCCCCNC(=O)c2[nH]cnc2C(=O)Nc2ccc(C)cc2)cc1,nt,nt,12.6µM,nt,i,i
O=C(CCl)Nc1cccc2ncccc12,i,i,11.2µM,i,i,+
COc1ccc2oc(=O)c(C(=O)NC3CCCCCC3)cc2c1,i,i,i,i,i,nt
CC(C)(C)c1ccc(C(=O)N/N=C/c2ccccn2)cc1,i,i,i,i,i,nt
Cc1c(C(=O)OCC2CCCO2)[nH]c2c1C(=O)CC(c1ccco1)C2 (stereo not given),i,i,?,i,i,i
Cc1ccc(C)c(OCCC(=O)OCC(=O)N2CCN(S(=O)(=O)c3ccc(Cl)cc3)CC2)c1,nt,i,i,nt,i,nt
Cc1ccccc1OCc1n[nH]c(=S)n1Cc1ccccc1,i,i,?,i,i,?
COc1ccc(N(CC(=O)Nc2cc(Cl)ccc2OC)S(=O)(=O)c2c(C)noc2C)cc1,i,i,?,i,i,+
SMILES,NS1 inh,AmpC inh detg,SARS PLpro yeast-1,Giardia FBPA inh,AmpC no deterg,SARS PLpro yeast-2
CCOc1ccc(CC(=O)NNC(=S)NC)cc1,i,i,i,i,i,nt
CCn1c(=O)n(-c2cccc(Cl)c2)c(=O)c2sc3ccccc3c21,nt,i,nt,nt,nt,nt
CN(c1ccccc1)S(=O)(=O)c1ccc2c(c1)OCCO2,nt,nt,i,nt,i,nt
Cc1ccc(NC(=O)CN2C(=O)N/C(=C\c3cccnc3)C2=O)cc1,nt,i,i,i,i,nt
CCOc1ccc(-n2cc(-c3ccccc3)c3c(Nc4cccc(F)c4)ncnc32)cc1,nt,i,nt,nt,nt,nt
Cc1cc(C(=O)NNC(=O)c2ccc(S(=O)(=O)N(C)C)cc2)c(C)o1,i,?,2.51µM,i,i,i
O=C(c1ccccc1)N1CCN(C(=O)N2CCOCC2)CC1,i,i,?,i,i,i
O=C(N/N=C/c1c(O)n(C2CC2)c(=S)[nH]c1=O)c1ccccc1O,i,i,13µM,i,i,i
O=C(CN1CC(c2ccccc2)CC1=O)Nc1cccc(F)c1 (stereo not given),i,i,i,i,i,nt
O=C(Nc1cccc(-c2nn[nH]n2)c1)c1csc2c1CCCC2,i,i,?,nt,i,i
Fc1cccc(-c2csc(-c3ccno3)n2)c1,i,i,i,i,i,nt
O=C(CN1C(=O)C2C3C=CC(C3)C2C1=O)NCc1ccccc1 (stereo not given),i,i,?,i,i,i
CC(=O)c1ccc(NC(=O)CN2C(=O)CN(C)C(=O)c3ccccc32)cc1,nt,i,nt,nt,nt,nt
COc1cccc(CNC(=O)c2ccc(CS(=O)(=O)Cc3ccccc3C)o2)c1,i,i,?,i,i,i
Cc1cc(C(=O)N/N=C/c2ccc([N+](=O)[O-])cc2)c2ccccc2n1,i,i,i,i,i,nt
CCN(CC)c1ccc(/C=N/NC(=O)CCC(=O)NCc2ccccc2)c(O)c1,i,i,3.98µM,?,i,i
Nc1nc(SCc2ccccc2Cl)nc2nc3c(cc12)CCCC3,i,i,?,i,i,i
CCOc1ccc(NC(=O)N(CCCN2CCOCC2)Cc2cccnc2)cc1,i,?,i,i,i,nt
S=C(NCCc1ccccc1)N1CCN(Cc2ccccc2)CC1,i,i,i,i,i,nt
CCOc1ccc(-n2c(O)c(/C=N/NC(=O)C3COc4ccccc4O3)c3ccccc3c2=O)cc1 (stereo not given),?,i,11.2µM,?,i,?
O=C(CCCN1C(=O)/C(=C/c2ccccc2Cl)SC1=S)NNC(=O)c1ccc(Cl)cc1,i,i,i,i,i,nt

# High-throughput results (PubChem)
